Assay results as given in PubChem BioAssay (NCI).
The panel holds about 83,000 compounds, 20% with a hit somewhere; the sample as a whole holds those more often.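 Testing used 96-well plates and a 48-hour single-concentration exposure. Example: -40 means 40% of the starting cells died.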 Values without a mark were called inactive. Calls of active or inactive are those of the source. How the source made its calls: active means growth percent below 10; inactive means the rest.

What was measured:
Test in all cases: NCI-60 one-dose screen, 48 h (100 = growth as untreated, 0 = no growth, -100 = all killed)
Conditions in all cases: 10 µM unless noted
T-47D breast = test system: T-47D breast
BT-549 breast = test system: BT-549 breast
MDA-MB-435 melanoma = test system: MDA-MB-435 melanoma
SW-620 colon = test system: SW-620 colon
MCF7 breast = test system: MCF7 breast
HCT-116 colon = test system: HCT-116 colon
HCC-2998 colon = test system: HCC-2998 colon
KM12 colon = test system: KM12 colon

Compound | growth (T-47D breast) | growth (BT-549 breast) | growth (MDA-MB-435 melanoma) | growth (SW-620 colon) | growth (MCF7 breast) | growth (HCT-116 colon) | growth (HCC-2998 colon) | growth (KM12 colon)
Cc1csc(NC(c2ccccc2)c2c(C)nc3ccccn23)n1 (stereo not drawn) | 86.9% | 97% | 102% | 96.3% | 94.6% | 91% | 105% | 99.8%
CCN(CC)CCCNc1nccc2ccc(Cl)cc12 | 106% | 92.8% | 103% | 104% | 94% | 84.9% | 106% | 111%
Cn1cc(-c2cnc3ccc(NC(=O)Nc4ccc(F)c(Br)c4)cc3n2)cn1 | -38.1% (active) | 20.5% | 21.5% | 39.8% | 3.7% (active) | 22% | 49.2% | 12.7%
CC(=O)Oc1csc(N(C(C)=O)c2cccc(C(F)(F)F)c2)n1 | 87.7% | -89.8% (active) | 98.1% | 98.7% | 90.8% | 86.6% | 108% | 99.3%
N/C(=N\C(N)=N\c1nc2ccccc2s1)c1cccc(Br)c1 | 52.1% | 79.1% | 93.8% | 102% | 77.4% | 61.2% | 108% | 66.5%
COc1cc(-c2nc(N=Nc3c(O)[nH]c4ccc(Br)cc34)[nH]c(=O)c2C#N)cc(OC)c1OC | 90.6% | 105% | 102% | 93.4% | 99.7% | 99.2% | 117% | 100%
COc1ccc(C2=Nn3c(nnc3-n3nc(C)cc3C)SC2)cc1 | 77.6% | 18.6% | -16.1% (active) | 21.7% | 16.9% | 5.57% (active) | 4.24% (active) | 10%
COc1cc(-c2nn(-c3cccc(NC(=O)c4ccc(N5CCOCC5)c(C(F)(F)F)c4)c3)cc2-c2ccncc2)ccc1Cl | 27.5% | 14.3% | -35.1% (active) | 25.2% | 8.85% (active) | 8.35% (active) | 8.82% (active) | 5.64% (active)
CSc1nc2c(c(=O)[nH]1)C(c1ccc(C)cc1)C=C(C(=O)O)N2 (stereo not drawn) | 96.6% | 93.6% | 102% | 99.8% | 101% | 109% | 102% | 112%
COc1ccc(-c2nc(N3CCCC3=O)sc2Br)cc1OC | 89.2% | 93.2% | 93.5% | 102% | 96.9% | 97.4% | 108% | 92.7%
CN(C)c1oc(C2OC2c2ccccc2)nc1C#N (stereo not drawn) | 89.5% | 95.6% | 101% | 94.3% | 90.5% | 90.2% | 97.3% | 103%
NC1=NC(SCc2ccccc2CCl)c2ncn(Cc3ccccc3CCl)c2N1 (stereo not drawn) | 35.8% | 56.4% | 30.9% | 2.06% (active) | 25.2% | 7.53% (active) | 79.4% | 48.5%
C[n+]1c(/C=C/c2c(O)ccc3ccccc23)ccc2ccccc21 | 26.6% | 27.9% | 25.6% | 17% | 15.9% | -13.9% (active) | 59.8% | 38.7%
Cc1ccc2ccccc2c1C[n+]1ccccc1 | 109% | 79.8% | 102% | 99.7% | 93.9% | 101% | 95.2% | 87.8%
CCN1CCN(c2nc(NNC(=O)c3ccccc3)nc(N3CCN(C(c4ccccc4)c4ccccc4)CC3)n2)CC1 | 40.7% | 79.1% | 60.2% | 5.78% (active) | 28.9% | 20.2% | 31.7% | 58.4%
C=CCn1c2ccccc2c2c3c(c4c5ccccc5n(CC=C)c4c21)C(=O)N(O)C3=O | 13% | 45% | 42.7% | 54.9% | 13% | 22.3% | 36.5% | 26.4%
Cc1ccc(-c2csc(NC(=O)CCCCl)n2)cc1 | 77.2% | 98.1% | 103% | 107% | 90.7% | 98.6% | 103% | 95%
CCOC(=O)c1ccc(NC(=O)N2CC(C)OC(C)C2)cc1 (stereo not drawn) | 94.4% | 97.8% | 105% | 106% | 96.4% | 102% | 105% | 108%
CC1CN(c2oc(-c3ccccc3)nc2C#N)CC(C)O1 (stereo not drawn) | 94.7% | 99.4% | 103% | 104% | 77.1% | 104% | 110% | 103%
COc1cc(Nc2nc(N[C@H]3CCCC[C@@H]3N)nc3cc[nH]c(=O)c23)cc(OC)c1 | 83.6% | -27% (active) | 33.4% | 14.2% | – | 7.88% (active) | 32.1% | 7.39% (active)
COc1cc(-c2nn(-c3cccc(NC(=O)c4cccc(C(F)(F)F)c4)c3)cc2-c2ccncc2)ccc1Cl | 29% | 26% | -39.6% (active) | 36% | 3.58% (active) | 8.15% (active) | – | 13.4%
Nc1cc2c([nH]c[n+]2CC#CCCl)c(SCC#CCCl)n1 | -60.1% (active) | -91.2% (active) | -34.2% (active) | -27.2% (active) | – | -98.6% (active) | -96.9% (active) | -80.2% (active)
O=C(Nc1cccc(-n2cc(-c3ccncc3)c(-c3ccc(Cl)c(O)c3)n2)c1)c1ccc(N2CCOCC2)c(C(F)(F)F)c1 | 69.4% | 63.6% | 35.2% | 6.29% (active) | 60.6% | 29.7% | 56.4% | 30.6%
COc1ccc(NC(=O)c2cc(OC)c(OC)c(OC)c2)cc1O | 42.5% | 45.5% | -15.1% (active) | 28.1% | 24% | 33.4% | – | 22.9%
O=C(Nc1cccc(-n2cc(-c3ccncc3)c(-c3ccc(Cl)c(O)c3)n2)c1)Nc1ccc(Cl)c(Cl)c1 | 23% | 34.4% | 9.98% (active) | 24.5% | 5.74% (active) | 11.1% | – | 8.15% (active)
COc1ccc(C2C=C(c3ccc(N)cc3)N=C3SC=CN32)cc1OC (stereo not drawn) | 102% | 108% | 106% | 112% | 98.6% | 107% | – | 99.5%
Cc1ccc(S(=O)(=O)Nc2c(Br)cc(Br)cc2C(N)=O)cc1 | 101% | 95.6% | 108% | 102% | – | 94.2% | 106% | 111%
COc1ccc(/C=C2\CN(Cc3cn(CCNc4ccnc5cc(Cl)ccc45)nn3)C/C(=C\c3ccc(OC)c(OC)c3)C2=O)cc1OC | 32.9% | -31.6% (active) | -5.87% (active) | 0.355% (active) | 28% | -85.3% (active) | – | -35.7% (active)
N#Cc1c(Nc2ccccc2)nc2n(c1=O)-c1ccccc1Sc1ccccc1-2 | 55.9% | 82.3% | 82.8% | 99.2% | – | 82.9% | 102% | 97.9%
